Test results: the supplement of paper PMC3334620
Whole data set: some 33,000 sequences, median “E-score (-0.5 to 0.5)” near -0.054, cut for the highest 2% near 0.39. What follows is part of a selection rich in the highest values, with near analogues and random picks from the rest.

Biological target: Ylr278c (UniProt Q05854)
Assay: PBM E-score (8-mer binding enrichment) (E-score (-0.5 to 0.5)); higher = stronger / more preferred TF binding
Details: protein concentration: 200 nM; construct: GST-DNA-binding domain
Procedure, shortened: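 PURExpress in vitro transcription/translation supplied GST-tagged yeast transcription factors, either full-length or DNA-binding domain. Applied at about 100-200 nM to universal all-10-mer Agilent arrays double-stranded by primer extension, the bound protein was detected with fluorescent anti-GST. E-scores, modified Wilcoxon-Mann-Whitney statistics, were given by the Universal PBM Analysis Suite to ungapped eight-base words pooled with their reverse complements after masliner normalisation.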

Sequence of UniProt Q05854 (Q05854 whole entry): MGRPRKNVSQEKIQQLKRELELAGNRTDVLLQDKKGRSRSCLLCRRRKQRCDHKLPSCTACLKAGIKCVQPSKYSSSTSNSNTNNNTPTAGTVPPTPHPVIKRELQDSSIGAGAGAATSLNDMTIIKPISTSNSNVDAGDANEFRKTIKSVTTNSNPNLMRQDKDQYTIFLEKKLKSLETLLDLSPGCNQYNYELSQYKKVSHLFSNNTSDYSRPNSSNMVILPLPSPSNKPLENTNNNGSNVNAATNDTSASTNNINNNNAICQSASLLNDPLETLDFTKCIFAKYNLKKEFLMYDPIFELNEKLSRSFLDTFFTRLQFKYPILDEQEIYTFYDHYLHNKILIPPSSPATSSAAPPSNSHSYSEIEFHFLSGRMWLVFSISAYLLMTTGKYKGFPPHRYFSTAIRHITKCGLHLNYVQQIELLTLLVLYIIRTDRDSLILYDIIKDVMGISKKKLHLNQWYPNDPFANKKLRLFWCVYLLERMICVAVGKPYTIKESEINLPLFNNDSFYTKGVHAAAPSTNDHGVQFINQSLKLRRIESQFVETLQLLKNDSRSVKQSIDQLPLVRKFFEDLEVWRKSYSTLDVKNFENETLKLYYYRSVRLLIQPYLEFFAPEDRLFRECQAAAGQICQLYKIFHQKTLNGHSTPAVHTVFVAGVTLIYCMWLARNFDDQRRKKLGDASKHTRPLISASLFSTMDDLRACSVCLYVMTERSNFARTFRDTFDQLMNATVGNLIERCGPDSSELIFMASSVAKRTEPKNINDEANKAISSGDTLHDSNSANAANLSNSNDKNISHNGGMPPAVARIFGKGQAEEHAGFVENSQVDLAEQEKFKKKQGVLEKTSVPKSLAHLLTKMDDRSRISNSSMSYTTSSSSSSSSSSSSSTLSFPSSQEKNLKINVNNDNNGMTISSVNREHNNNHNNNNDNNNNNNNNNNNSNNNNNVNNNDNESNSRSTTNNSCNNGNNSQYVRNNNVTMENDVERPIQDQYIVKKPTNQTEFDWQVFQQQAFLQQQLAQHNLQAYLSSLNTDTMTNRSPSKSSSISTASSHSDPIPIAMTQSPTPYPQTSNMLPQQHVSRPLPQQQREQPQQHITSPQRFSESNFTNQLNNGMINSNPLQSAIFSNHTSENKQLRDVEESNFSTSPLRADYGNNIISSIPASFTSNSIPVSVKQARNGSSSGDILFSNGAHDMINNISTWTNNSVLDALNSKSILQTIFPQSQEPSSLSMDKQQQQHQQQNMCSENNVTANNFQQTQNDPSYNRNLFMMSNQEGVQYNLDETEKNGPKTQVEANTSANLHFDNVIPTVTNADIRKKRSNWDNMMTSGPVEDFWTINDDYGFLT

Sequence | PBM E-score
TCGCCAGA | -0.26
GAAACCAA | 0.0455
ATTAGCTC | -0.0566
AGTTCGGG | 0.281
ATGGAGTG | -0.0888
CAATCATG | -0.214
AACTCCCA | 0.155
CGGAGCGA | 0.415
TCACCGGA | 0.394
CATAGCCG | 0.23
TCAGAGCA | -0.282
CTGAACCC | -0.0929
AAGGTGGG | -0.161
TAGCTTAA | -0.198
ACGGAAAA | 0.346
CGTCTGGA | -0.166
AATCGGAG | 0.466
AGAGTCGC | -0.14
ATCGGATA | 0.393
ATTGGAAC | -0.0837
CAGGACCG | 0.0623
ATGTACTC | -0.0177
CGGACCGA | 0.409
CCGCCTCC | 0.283
ATGAGCCG | -0.00632

Sequence | PBM E-score
GAAACCTC | 0.0208
GTGCGGAA | 0.265
CGGAGCTA | 0.42
TAAAGACA | -0.186
CAAGTGCA | -0.362
AACTTCCG | 0.433
CGCCGCAG | 0.264
GGCCGGGA | 0.325
GCTCCGCC | 0.382
GATCGGTA | 0.265
AATTCCGA | 0.48
GTTTCCGA | 0.369
ATACCGGG | 0.334
TATACCAA | -0.101
ATCAGAGA | -0.213
CCCTCCAG | -0.0892
CTGTCCGC | 0.14
GAATTGCC | 0.182
CTACACGC | -0.235
ATACTGCC | 0.013
CGTCGCAG | -0.192
CATCCGGC | 0.354
AACTGGGG | 0.00524
ATAGCGAA | -0.144
CATCCCGG | 0.342

Sequence | PBM E-score
ATCCGAGA | 0.299
CTTTCCGC | 0.332
GGAGAAAC | 0.309
TCTCCTAA | -0.144
CATCCGGG | 0.3
AGGTCCCA | -0.224
ACCCCCGG | 0.334
AGCCGGGG | 0.26
AGGAGATC | 0.0493
GGGCCGAA | 0.198
ACCTCCGC | 0.425
ACGGCCGG | 0.33
GGCGGAGA | 0.444
AACAACAC | -0.0906
ACACTGCC | 0.154
ATCGGCGC | 0.326
CGAATGGA | -0.121
CGGGGTTA | 0.437
CGTTCGTA | 0.0114
GACGGTAA | 0.127
ATAGAGAC | -0.248
GGTCCGAA | 0.439
GCACCACC | 0.0569
GGGAATCA | -0.0137
ATCCGCCC | 0.291

Sequence | PBM E-score
ATCCCCCG | 0.3
AGCCTGGC | -0.226
CGCGCTTA | 0.0847
AAATGCCA | -0.131
CACCAAAC | -0.119
CCGGAGTA | 0.485
ATCAGGAT | -0.018
ACTTCAAC | -0.0372
CTAGGCTA | -0.193
TCGGAAAA | 0.426
CTCCGACA | 0.438
AGGATTTC | 0.0497
GCATACCC | -0.0377
AGGTTGGG | -0.122
CGAGTACA | 0.0348
GGTCCGAC | 0.39
CGGATCCC | 0.402
AACCGGCA | 0.215
ATTTCCGC | 0.397
ATCCGATG | 0.323
CATCCGAG | 0.193
ATATGCTA | -0.0729
GAGGGGTA | -2e-05
CGGATTAG | 0.299
GCTTCGGA | 0.367

Sequence | PBM E-score
CTCACCTC | -0.0994
AACTTCCT | 0.00298
CCCGGAAG | 0.39
CAGTCCGC | 0.202
CCACCGGG | 0.329
AAGAAAGA | -0.0469
CTCCTTTA | -0.132
AACGGACT | 0.328
CGGCCTTC | 0.394
ACTGGACA | -0.189
ACGGCCCC | -0.034
ATTCCCGG | 0.411
GTCCGCCA | 0.293
CCGGAATC | 0.435
CAACTCCC | 0.154
CATTCCGG | 0.384
CTTCGGTA | 0.0846
ACTCCTGC | 0.165
AGACGGAT | 0.176
ACACGGAG | 0.419
ATACGGAT | 0.256
CGTGCATC | -0.152
CAGAATCG | 0.00258
TGCCGGCA | 0.347
AGGCCGGA | 0.419

Sequence | PBM E-score
AATCCACA | -0.0935
TAGGAGCA | -0.184
CGGAATTC | 0.464
GGGTCCGA | 0.366
TATCCGGA | 0.469
AAATCCAG | -0.0486
ATCCGAGC | 0.266
AAGGAGAT | 0.0883
CCCGGGCG | 0.291
ACTAGAAG | -0.121
AAAGCCTT | -0.162
GACTCCTA | -0.191
GAATCGCA | -0.0817
CGGAAAAA | 0.446
GGCCGAGA | 0.272
GCCGGACC | 0.376
ACCAAGAT | -0.0275
CCCCGGGC | 0.342
TACTCATA | -0.285
AAGTTCAA | 0.118
CCGGACGG | 0.396
TCTGCTCA | -0.298
TTACGGAA | 0.283
TACGCGGA | 0.309
GGTCCAAC | 0.00905

Sequence | PBM E-score
CGCTTCTC | 0.168
AAGCAAAT | -0.19
CCCCCGGA | 0.395
GTGCTAGA | -0.277
TCCGAACA | 0.429
CATGGCAC | 0.133
TCTAAAGA | -0.115
GTACCAGA | -0.28
GGGATGCA | -0.0857
CATTCCTA | -0.212
CGAAGCGC | 0.197
ACTCCCGG | 0.396
GTGGCGGA | 0.35
GTTCCGCA | 0.289
ATATTTTC | 0.0689
GGAATTCC | 0.441
ATCGCTTG | -0.321
GGGGAATA | 0.141
ATCCGCGA | 0.253
GCCTCCAC | -0.044
CAATGCCG | 0.365
CGGATTTA | 0.451
ATCGCGTC | -0.0429
AACCCCGC | 0.41
CGGACGGC | 0.313

Sequence | PBM E-score
AATTCCTG | 0.0336
TCCGGTAA | 0.44
ACGGAGCT | 0.395
CACCCCGA | 0.29
CAGAGAGC | -0.184
GGAACTCC | 0.393
AGTCCGAC | 0.431
AAAAGAGA | -0.223
AATTCAGG | 0.127
ACTCAAAG | -0.129
AAGTCCAG | -0.0689
ACGCTCCT | -0.237
CAGCTATG | -0.344
ATCTCCGC | 0.47
CCGGAAAC | 0.404
AGCCGCAC | -0.0107
ATGTCGGA | 0.397
CCCCGGGG | 0.412
AGGCCCCT | -0.194
CAGAAATA | 0.0765
CGACGGAA | 0.339
CTCCGTAA | 0.41
ATCGGAAC | 0.406
GGTTCCGA | 0.384
CATCTCCA | 0.0295

Sequence | PBM E-score
ATTTCGGA | 0.45
ATCCGGCC | 0.399
TTCCGAAA | 0.43
CCCCGCAA | 0.225
GTCCGAAC | 0.401
CATTGCTA | -0.0953
ACGCCGGC | 0.421
GGCCGATA | 0.3
ATCCTCAG | 0.0306
AGCGCGTA | -0.109
CAGGGCGC | 0.0102
TCCGGGCA | 0.406
ATGAAGCC | 0.0954
AGCGGACA | 0.294
ATGTTCCA | -0.162
GGACGGAC | 0.359
CACCGATA | 0.194
ACGGAGAT | 0.465
ACGATCGG | 0.334
GCGCCGGA | 0.432
CGGAATAG | 0.391
CAGAGTAG | -0.16
AACTCGGA | 0.392
ATCGGATG | 0.329
CTCCTCAC | -0.185

Sequence | PBM E-score
AACGGAGT | 0.448
CGTCGGAA | 0.43
AGTCCTAT | -0.0902
ATAGAGAG | -0.283
ACATTGGT | -0.1
AATATGAA | 0.0372
CCTTCGGC | 0.112
AATGCCGG | 0.421
CGCAGGGC | 0.049
ACTTTTCC | 0.278
CGACTGCC | 0.0706
ATGTCTAC | -0.1
AAACTCCT | 0.23
AACGGAAG | 0.0937
CGGAAGTC | 0.396
GCGGGATA | 0.266
AAGGAGTA | -0.0326
ACTCGGAG | 0.428
CGCCCAAC | 0.0317
AGACGCAG | -0.164
AAATCCGA | 0.449
ATCAGGAA | -0.0943
GACGGAAC | 0.192
AGGAGGAC | -0.294
CCGCTTTC | 0.211

Sequence | PBM E-score
GGGACGGA | 0.369
ACTGGTGC | -0.0757
CTGAGCTC | 0.0823
CTCATGGC | -0.0203
TGGAGCAA | -0.111
AGTCCGCG | 0.369
CGCCTCGC | 0.0203
TCATTCAA | -0.146
CCACCGAC | 0.0976
AGGATTCC | -0.00339
CTCCGGTC | 0.455
CCTCCAAA | -0.14
ATCGGAGC | 0.458
AAGCAATT | -0.0901
ACTAATGC | 0.126
ACACATCA | 0.0404
AAGGAGTG | -0.179
GTTCGGCA | 0.134
CGAGGGCC | 0.0992
ATCGCCGA | 0.373
CACCGAGA | 0.034
AGAGCTAA | -0.171
AATCCGCG | 0.323
AAACAGCA | 0.0669
TACCCCGA | 0.411

Sequence | PBM E-score
AGGGCCCA | 0.00775
GGGAGTAC | 0.0396
CGGACATA | 0.454
GCTGCACC | 0.00051
AAGTCCGC | 0.46
CACCGAAC | 0.102
CTCGGATC | 0.34
CTTACAGA | -0.0798
ACAATCGA | -0.178
AGGAGGTA | -0.0558
ATACCCCC | 0.0218
CGGAGAGA | 0.402
ACGCTCCC | 0.0269
CGATTCCA | 0.056
CGTCTCTC | -0.00934
AATCCAGT | 0.108
AACATAGC | -0.0617
CTGAAATC | 0.0679
GCGGAGTA | 0.449
TACCCGCA | 0.157
CCGCCCGC | 0.349
GTCACGGA | 0.401
CCGATTTA | 0.396
AATCCTAT | 0.181
CGCTTTCC | 0.143

Sequence | PBM E-score
AAGCGCAA | 0.0312
AGTCAGCG | 0.0403
CGCCGGGC | 0.378
AATCGAGA | -0.115
CACGGATA | 0.196
CCGCCGCA | 0.266
GGCGCGGA | 0.352
ACATATCA | -0.0989
AAATCCTA | 0.0982
ATCCCTAA | -0.254
CCCTCCGC | 0.259
CTCCGGGC | 0.448
GCCGGGCA | 0.304
CCGTTCCG | 0.402
CACCGGTG | 0.306
CTGAGCGC | -0.145
TAAGAGTA | -0.0846
GGTTCGCA | 0.0401
ATTGCATC | -0.105
TATGTAAA | 0.0517
AATCCGCT | 0.269
ACACCGCC | 0.199
CGGGAGCC | 0.0673
ACCGGACG | 0.369
GTTCTTCA | -0.192

Sequence | PBM E-score
GACTGCGA | 0.0431
GTACAACA | 0.014
ACGGCGGC | 0.167
GTACCGCA | 0.164
GCCTCCAA | -0.134
AATCCGAT | 0.421
AAATACGG | 0.14
AACCCCCG | 0.26
GGAAGTTA | 0.204
GCGCATAA | -0.0332
CCACTCCG | 0.437
GCTAGATA | -0.085
CGTCGTAG | 0.00558
CCCCGCAG | 0.302
GATGGGGC | -0.023
CCTCTCAA | 0.0673
CCCGGCAA | 0.303
CGGGAATA | 0.374
CCTCCGCG | 0.416
ACTTTGCC | 0.0108
ACGCAGGA | -0.166
TACTCCAA | -0.243
ACGGACCG | 0.335
ACCGGCCT | 0.179
